We go through three compounds from paper PMC11062922 (Nature Chemical Biology, 2023).

What all share (parameters): species or system human, MV4-11 + K-562 + COLO205 + SK-N-BE2 + OVCAR-8
For assay [1], the system named is AKT3. Particulars: read-out: apparent Kd; compound concentrations: 100 nM and 1000 nM (sheet 'Samples'), CATDS: 0.31242547502762402; n = 1.
Assay [2] relates to COX5A. Particulars: read-out: apparent Kd; compound concentrations: 100 nM and 1000 nM (sheet 'Samples'), CATDS: 0.36000634537809301; n = 1.
For assay [3], the system named is MAPKAPK2. Particulars: read-out: apparent Kd; compound concentrations: 100 nM and 1000 nM (sheet 'Samples'), CATDS: 0.330960581513286; n = 1.
Assay [4] relates to ATM. Particulars: read-out: apparent Kd; compound concentrations: 100 nM and 1000 nM (sheet 'Samples'), CATDS: 0.41438416433349501; n = 1.
In assay [5] the test system is FLT4. The conditions noted are these: read-out: apparent Kd; compound concentrations: 100 nM and 1000 nM (sheet 'Samples'), CATDS: 0.192292703568538; n = 1.
Assay [6] has as its system RIPK2. Particulars: read-out: apparent Kd; compound concentrations: 100 nM and 1000 nM (sheet 'Samples'), CATDS: 0.39426216370123801; n = 1.
The test system of assay [7] is STK10. Particulars: read-out: apparent Kd; compound concentrations: 100 nM and 1000 nM (sheet 'Samples'), CATDS: 0.17094041462039; n = 1.
The subject of assay [8] is ARAF. The conditions noted are these: read-out: apparent Kd; compound concentrations: 100 nM and 1000 nM (sheet 'Samples'), CATDS: 5.7058151547421603E-2; n = 1.
The subject of assay [9] is AURKB. Particulars: read-out: apparent Kd; compound concentrations: 100 nM and 1000 nM (sheet 'Samples'), CATDS: 7.6313270646160003E-2; n = 1.
Assay [10] has as its system CDK10. Particulars: read-out: apparent Kd; compound concentrations: 100 nM and 1000 nM (sheet 'Samples'), CATDS: 4.7356603246951401E-2; n = 1.
For assay [11], the system named is EIF2AK1. The conditions noted are these: read-out: apparent Kd; compound concentrations: 100 nM and 1000 nM (sheet 'Samples'), CATDS: 9.9444074650609393E-2; n = 1.
For assay [12], the system named is FN3K. Particulars: read-out: apparent Kd; compound concentrations: 100 nM and 1000 nM (sheet 'Samples'), CATDS: 5.2169605073521003E-2; n = 1.
The subject of assay [13] is ICK. Particulars: read-out: apparent Kd; compound concentrations: 100 nM and 1000 nM (sheet 'Samples'), CATDS: 4.7896181585756002E-2; n = 1.
Assay [14] concerns LATS1. The conditions noted are these: read-out: apparent Kd; compound concentrations: 100 nM and 1000 nM (sheet 'Samples'), CATDS: 4.4770495584516998E-2; n = 1.
For assay [15], the system named is MAP2K5. Particulars: read-out: apparent Kd; compound concentrations: 100 nM and 1000 nM (sheet 'Samples'), CATDS: 0.11655274425704; n = 1.
Assay [16] deals with MAP3K2. The conditions noted are these: read-out: apparent Kd; compound concentrations: 100 nM and 1000 nM (sheet 'Samples'), CATDS: 4.6082371307615597E-2; n = 1.
The subject of assay [17] is MAP3K4. The conditions noted are these: read-out: apparent Kd; compound concentrations: 100 nM and 1000 nM (sheet 'Samples'), CATDS: 4.8228704879059399E-2; n = 1.
Assay [18] relates to MAP4K1. The conditions noted are these: read-out: apparent Kd; compound concentrations: 100 nM and 1000 nM (sheet 'Samples'), CATDS: 4.8558197444370697E-2; n = 1.
The subject of assay [19] is MAP4K2. The conditions noted are these: read-out: apparent Kd; compound concentrations: 100 nM and 1000 nM (sheet 'Samples'), CATDS: 5.6009475369740498E-2; n = 1.
Assay [20] has as its system MAP4K3. Particulars: read-out: apparent Kd; compound concentrations: 100 nM and 1000 nM (sheet 'Samples'), CATDS: 7.0202424980237099E-2; n = 1.
Assay [21] relates to NEK1. The conditions noted are these: read-out: apparent Kd; compound concentrations: 100 nM and 1000 nM (sheet 'Samples'), CATDS: 8.0496381389801502E-2; n = 1.
Assay [22] deals with NEK2. The conditions noted are these: read-out: apparent Kd; compound concentrations: 100 nM and 1000 nM (sheet 'Samples'), CATDS: 4.3015896259207202E-2; n = 1.
Assay [23] has as its system PKMYT1. The conditions noted are these: read-out: apparent Kd; compound concentrations: 100 nM and 1000 nM (sheet 'Samples'), CATDS: 4.44842965705885E-2; n = 1.
Assay [24] concerns PTK6. The conditions noted are these: read-out: apparent Kd; compound concentrations: 100 nM and 1000 nM (sheet 'Samples'), CATDS: 5.5693628002095402E-2; n = 1.
The subject of assay [25] is RAF1. The conditions noted are these: read-out: apparent Kd; compound concentrations: 100 nM and 1000 nM (sheet 'Samples'), CATDS: 4.9993718202349699E-2; n = 1.

Take `FC(F)(F)c1cccc(-c2nn3ncccc3c2-c2ccnc(Nc3ccc4c(c3)OCCO4)n2)c1` [GW827102X]: the potency estimated from few doses was 2.07 µM in assay [1], 1.56 µM in assay [2] and 1.83 µM in [3].
As for `CCS(=O)(=O)c1ccc(OC)c(Nc2nccc(N(C)c3ccc4c(C)n[nH]c4c3)n2)c1.Cl` [GW654652C], the potency estimated from few doses is 0.228 µM in [4], 1.43 µM in [5], 0.249 µM in assay [6] and 2.28 µM in assay [7].
As to `Cc1ccccc1CC(=O)N1CCc2cc(-c3cn(C)c4ncnc(N)c34)ccc21` [GSK2603346A], the potency estimated from few doses in [8] was 0.942 µM; in [9] it was 0.547 µM; in [10], 1.45 µM; in [11] it was 0.36 µM; in assay [12], 1.14 µM; in assay [13], 1.41 µM. Also, the potency estimated from few doses in assay [14] was 1.68 µM; in [15], 0.287 µM; in [16] it was 1.55 µM; in [17], 1.38 µM; in assay [18] it was 1.36 µM; in assay [19], 0.979 µM. Moreover, the potency estimated from few doses in [20] was 0.632 µM; in assay [21] it was 0.501 µM; in assay [22] it was 1.89 µM; in [23], 1.71 µM; in [24] it was 0.991 µM; in [25], 1.26 µM.
